This is part of a sample that, as a whole, favours compounds with a hit. Of some 83,000 tested, about 20% had one in any assay.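 Method: cells in 96-well plates; compound added at one concentration; 48 h incubation; percent growth measured; values under 10 scored active.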 Unmarked numbers belong to inactive results. Activity calls are given as the source filed them.
Assays:
Test in all cases: NCI-60 one-dose screen, 48 h (100 = growth as untreated, 0 = no growth, -100 = all killed)
NCI-H23 lung = settings: 10 µM unless noted
DU-145 prostate = settings: 10 µM unless noted
MDA-MB-231 breast = settings: 10 µM unless noted
SF-268 CNS = settings: 10 µM unless noted
SF-539 CNS = settings: 10 µM unless noted
M14 melanoma = settings: 10 µM unless noted
HCT-15 colon = settings: 10 µM
HT29 colon = settings: 10 µM unless noted
SNB-75 CNS = settings: 10 µM unless noted
PC-3 prostate = settings: 10 µM unless noted
UACC-62 melanoma = settings: 10 µM unless noted
SK-MEL-28 melanoma = settings: 10 µM unless noted
SN12C renal = settings: 10 µM unless noted
ACHN renal = settings: 10 µM unless noted
OVCAR-8 ovarian = settings: 10 µM unless noted
OVCAR-5 ovarian = settings: 10 µM unless noted
NCI/ADR-RES ovarian = settings: 10 µM unless noted
MDA-MB-435 melanoma = settings: 10 µM unless noted
HCT-116 colon = settings: 10 µM unless noted
KM12 colon = settings: 10 µM unless noted

| Structure (SMILES) | growth (NCI-H23 lung) | growth (DU-145 prostate) | growth (MDA-MB-231 breast) | growth (SF-268 CNS) | growth (SF-539 CNS) | growth (M14 melanoma) | growth (HCT-15 colon) | growth (HT29 colon) | growth (SNB-75 CNS) | growth (PC-3 prostate) | growth (UACC-62 melanoma) | growth (SK-MEL-28 melanoma) | growth (SN12C renal) | growth (ACHN renal) | growth (OVCAR-8 ovarian) | growth (OVCAR-5 ovarian) | growth (NCI/ADR-RES ovarian) | growth (MDA-MB-435 melanoma) | growth (HCT-116 colon) | growth (KM12 colon) |
| --- | --- | --- | --- | --- | --- | --- | --- | --- | --- | --- | --- | --- | --- | --- | --- | --- | --- | --- | --- | --- |
| Cc1cc(NC(=O)CCc2ccc(N3C(N)=NC(N)=NC3(C)C)cc2)ccc1S(=O)(=O)F | 26.2% | 45.8% | 76.8% | 32.2% | 5.99% (active) | 48.2% | 60.1% | 24.7% | 52.5% | -23.4% (active) | 22.6% | 53.9% | 32.8% | 70.9% | 40.9% | 17.9% | 19.2% | 32% | 18.3% | 18.8% |
| O=C1NC(=O)C(O)(C2(O)C(=O)NC(=O)NC2=O)C(=O)N1 | 103% | 109% | 91.2% | 91.6% | 88% | 105% | 107% | 104% | 94% | 89.2% | 87.2% | 109% | 92.3% | 104% | 109% | 88.1% | 92.7% | 108% | 97% | 100% |
| CCCCCCCC(=O)OCC/C=C/C1OC1C1OC(=O)/C=C\C=C\c2nc(oc2C)/C=C(/C)CCC2OC2C1OC(=O)NC(C)=O (configuration not stated) | -59.1% (active) | -74.5% (active) |  | 5.33% (active) | -34.1% (active) | -20.4% (active) | -5.6% (active) | 4.62% (active) | -35.8% (active) | -3.27% (active) | -49.6% (active) | -15.3% (active) | -99.9% (active) | -16.8% (active) | -79.1% (active) | -22% (active) | -33.8% (active) | 3.24% (active) | -24.4% (active) | -74% (active) |
| C[C@@H]1O[C@@H](O[C@H]2CC[C@@]3(C)[C@H](CCC4[C@@H]3C(O)C[C@]3(C)[C@@H](c5ccc(=O)oc5)CC[C@]43O)C2)[C@H](O)[C@H](O)[C@H]1O (some centres not stated) | -78.5% (active) | -70.1% (active) | -63.7% (active) | -63.1% (active) |  | -70.7% (active) | -74.5% (active) | -90.4% (active) | -88.3% (active) | -33.3% (active) | -89.6% (active) | -96.1% (active) | -25.3% (active) | -81.7% (active) |  | -92% (active) | -66.8% (active) | -76.2% (active) | -79.9% (active) | -94.2% (active) |
| NC(=O)NC(=O)CI | 95.5% | 101% | 94.9% | 101% | 109% | 88.7% | 85.7% | 99.1% | 106% | 98.5% | 86.7% | 89.5% | 85% | 84.7% | 101% | 114% | 99.4% | 98.2% | 36.8% | 107% |
| O=C1c2ccccc2C(=O)N1[N+](=O)[O-] | 95.3% | 106% | 101% | 104% | 108% | 105% | 110% | 102% | 103% | 94.9% | 96.1% | 112% | 97.2% | 111% | 100% | 112% | 97.9% | 110% | 112% | 101% |
| CC(C)[C@]12O[C@H]1[C@@H]1O[C@]13[C@]1(O[C@H]1C[C@H]1C4=C(CC[C@@]13C)C(=O)OC4)[C@@H]2OC(=O)OC(C)(C)C | -28% (active) | 8.08% (active) | 21.8% | -2.29% (active) | -20.2% (active) | -75.7% (active) | 8.8% (active) | 1.27% (active) | -60.5% (active) | 19.8% | -51.4% (active) | -1.69% (active) | 20% | 9.88% (active) | 16.8% | 24.4% | -2.52% (active) | -73.6% (active) | 4.76% (active) | 2.1% (active) |
